32 compounds from PubChem BioAssay (NCI) can be followed below.

Compounds without any hit were thinned out: in the full panel of roughly 83,000, 20% have a hit.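 Growth was measured after 48 h exposure to one concentration of compound in 96-well plates. Values under 10 count as active.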 Values without a mark were called inactive. The source made the active and inactive calls.

The first assay relates to UACC-257 melanoma. Kind of assay: NCI-60 one-dose screen, 48 h (100 = growth as untreated, 0 = no growth, -100 = all killed). The following applies: 10 µM unless noted.
As to `COc1cc(/C=C/C(=O)c2ccc(O)c(CN3CCN(c4cc5c(cc4F)c(=O)c(C(=O)O)cn5C4CC4)CC3)c2)cc(OC)c1OC`, the growth was 64.5%.

In the case of `CC(C)(O)c1cn(CCCCN2C(=O)C(=O)c3ccccc32)nn1`, the growth is 103%.

For the compound `COC(=O)[C@]12CCC(C)(C)C[C@H]1[C@H]1C(=O)C[C@@H]3[C@@]4(C)c5c([nH]c6ccccc6c5=O)C(C)(C)[C@@H]4CC[C@@]3(C)[C@]1(C)CC2`, the growth was 57.4%.

Take `N=C(N)c1ccc(-c2ccc(-c3ccc4ccccc4c3)s2)s1`: the growth was 77%.

Regarding `C=CC(=O)Nc1cccc(-c2nc(SC)nc(NCCN3CCOCC3)c2C#N)c1`, the growth was 94.1%.

Turning to `COc1cc(C=Nc2oc(-c3ccccc3)c(-c3ccccc3)c2C#N)cc(CN2CCCCC2)c1O`, the growth is 116%.

For `CC1=NN(c2nc(-c3ccc(Cl)cc3)c(C#N)c(N3CCOCC3)n2)C(=O)C1`, the growth is 99.9%.

For the compound `COc1cccc(Nc2nc(SC)nc(-c3cccc([N+](=O)[O-])c3)c2C#N)c1`, the growth is 88.5%.

`CSc1nc(NCCO)c(C#N)c(-c2cccc([N+](=O)[O-])c2)n1`: the growth is 115%.

As for `Cn1c(O)c(N=NC(=O)c2cc(-c3ccccc3)on2)c2ccccc21`, the growth is 119%.

`CSc1nc(Nc2cccc(NC(=O)/C(C#N)=C/c3c(Cl)cccc3Cl)c2)c(C#N)c(-c2cccc([N+](=O)[O-])c2)n1`: the growth is 73.5%.

`COc1ccc(-c2nc3ccc(-c4nc5ccc(N6CCN(c7ccccc7)CC6)cc5[nH]4)cc3[nH]2)cc1OC`: the growth was -19.8% (active).

With `O=C(N=Nc1c(O)[nH]c2ccccc12)c1cc(-c2ccccc2)on1`, the growth is 106%.

`O=C1CC(=NCC(=O)n2c(-c3ccccc3)nc3ccccc32)NN1`: the growth is 120%.

The next assay deals with M14 melanoma. The description is as above. To be noted: 10 µM unless noted.
In the case of `C=C(C)[C@@H]1CC[C@]2(C(=O)OC)CC[C@]3(C)[C@H](CC[C@@H]4[C@@]5(C)C/C(=C/c6cccc(I)c6)C(=O)C(C)(C)[C@@H]5CC[C@]43C)[C@@H]12`, the growth was 103%.

Consider `N#Cc1c(-c2ccc(Cl)cc2)nc(NN=Cc2ccco2)nc1N1CCOCC1`, for which the growth was 71.4%.

For the compound `C=CC(=O)Nc1cccc(Nc2nc(SC)nc(-c3cccc([N+](=O)[O-])c3)c2C#N)c1`, the growth was 45%.

`COc1ccc(/C=C/C(=O)c2ccc(O)c(CN3CCN(c4cc5c(cc4F)c(=O)c(C(=O)O)cn5C4CC4)CC3)c2)cc1`: the growth is 30.9%.

As for `COc1cc2nc(N3CCCC3)nc(Nc3ccccc3)c2cc1OC`, the growth is -70.7% (active).

For the compound `COc1cccc(-c2nc3sccn3c2-c2ccnc(NCCNS(=O)(=O)c3ccccc3)c2)c1`, the growth is 22.5%.

As to `COc1cc(/C=C/C(=O)c2c(C)oc3nc[nH]c(=O)c23)cc(OC)c1OC`, the growth was 75.3%.

Take `C=C(C)[C@@H]1CC[C@]2(C(=O)OC)CC[C@]3(C)[C@H](CC[C@@H]4[C@@]5(C)C/C(=C/c6ccc(OC)cc6)C(=O)C(C)(C)[C@@H]5CC[C@]43C)[C@@H]12`: the growth was 91%.

As for `O=S(=O)(Nc1ccc(I)cc1F)c1ccc(-c2cnc(C3CC3)o2)cc1`, the growth is 37.4%.

Regarding `COc1cc2nc(N3CCCC3)nc(NCCc3ccccc3)c2cc1OC`, the growth is 78.4%.

Regarding `COc1ccc(Nc2nc(SC)nc(-c3cccc([N+](=O)[O-])c3)c2C#N)cc1`, the growth is 74.9%.

For the compound `COc1cc(CNc2oc(-c3ccccc3)c(-c3ccccc3)c2C#N)cc(CN2CCN(C)CC2)c1O`, the growth was -62.2% (active).

Take `COc1ccc(-c2nc3ccc(-c4nc5ccc(N6CCN(c7ccncc7)CC6)cc5[nH]4)cc3[nH]2)cc1OC`: the growth is 13.6%.

For the compound `O=C1/C(=C/c2cn(-c3ccccc3)nc2-c2ccccc2)SC(=S)N1CCc1ccccc1`, the growth is 102%.

Take `CCCN1CCN(c2ccc3nc(-c4ccc5nc(-c6ccc(OCC)cc6)[nH]c5c4)[nH]c3c2)CC1`: the growth was -27.2% (active).

For the compound `COc1cccc(-c2nc3sccn3c2-c2ccnc(NCCCNS(=O)(=O)c3cccc(F)c3)c2)c1`, the growth is 10.9%.

As to `Cn1c(=O)c2c(nc3n(-c4ccc(Cl)cc4Cl)c(Sc4nc(-c5ccccc5)c(C#N)c(=O)[nH]4)cn23)n(C)c1=O`, the growth is 84%.

With `O=C(/C=C/c1ccccc1)c1ccc(O)c(CN2CCN(c3cc4c(cc3F)c(=O)c(C(=O)O)cn4C3CC3)CC2)c1`, the growth was 27.9%.
